Laboratory results from PubChem BioAssay AID1159580 (chemical genetic matrix, 2015).
Values joined by “and” are separate entries in the source; they are usually repeats but may differ in a detail not shown here. Equal values may be shown once. Hit rate of the full screen: of about 5,500 compounds, about 2,000 (36%) were called active. Another 18% or so got no clear call; they are omitted. Rule as the data show it: active = normalized growth mostly below about 0.91 (no sharp cut-off); inconclusive = no clear call, values can overlap the other calls; inactive = mostly above about 0.92. Some of the results follow.

Assay: chemical genetic growth profiling, strain panel (AID 1159580);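 also: tested at 20 µM; growth read once vehicle control cultures reached saturation at 30 °C; 1 = growth at the plate median or of vehicle wells; lower values mean less growth of the strain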
Settings: S. cerevisiae deletion strains, growth OD

Measured: normalized growth

COc1cc2c(c(OC)c1OC)-c1ccc(OC)c(=O)cc1[C@@H](NC(C)=O)CC2
inactive: locus YAL013W, strain DEP1, active compounds read low 1.02 | locus YAL021C, strain ccr4, active compounds read low 1.01 | locus YAL026C, strain drs2, active compounds read low 1 | locus YAL030W, strain snc1, active compounds read low 0.988 | locus YBL061C, strain skt5, active compounds read low 1 | locus YBR009C, strain hhf1, active compounds read low 0.985 | locus YBR021W, strain FUR4, active compounds read low 1.04 | locus YBR023C, strain chs3, active compounds read low 0.998 | locus YBR171W, strain sec66, active compounds read low 1.01 | locus YBR229C, strain ROT2, active compounds read low 1.02 | locus YBR231C, strain swc5, active compounds read low 1.02 | locus YBR279W, strain paf1, active compounds read low 1 | locus YCL011C, strain gbp2, active compounds read low 1 | locus YCL016C, strain dcc1, active compounds read low 0.986 | locus YCL029C, strain bik1, active compounds read low 1.03 | locus YCL069W, strain vba3, active compounds read low 1 | locus YCR088W, strain abp1, active compounds read low 1.01 | locus YDL005C, strain med2, active compounds read low 1.01 | locus YDL035C, strain GPR1, active compounds read low 1.02 | locus YDL040C, strain nat1, active compounds read low 1.01 | locus YDL074C, strain BRE1, active compounds read low 1.04 | locus YDL101C, strain DUN1, active compounds read low 1.02 | locus YDL134C, strain PPH21, active compounds read low 1.02 | locus YDL185W, strain tfp1, active compounds read low 1.04 | locus YDL192W, strain arf1, active compounds read low 1.02 | locus YDR001C, strain nth1, active compounds read low 1.02 | locus YDR069C, strain doa4, active compounds read low 1.04 | locus YDR101C, strain arx1, active compounds read low 1.02 | locus YDR137W, strain rgp1, active compounds read low 0.988 | locus YDR159W, strain sac3, active compounds read low 0.999 | locus YDR162C, strain NBP2, active compounds read low 1.03 | locus YDR195W, strain ref2 0.974 | locus YDR297W, strain sur2, active compounds read low 1.01 | locus YDR318W, strain mcm21, active compounds read low 1.03 | locus YDR334W, strain swr1, active compounds read low 1.01 | locus YDR335W, strain msn5, active compounds read low 0.998 | locus YDR388W, active compounds read low 1.03 | locus YDR392W, strain spt3, active compounds read low 0.968 | locus YDR502C, strain sam2, active compounds read low 1.02 | locus YEL003W, strain gim4, active compounds read low 1 | locus YEL037C, strain rad23, active compounds read low 1.01 | locus YEL061C, strain CIN8 (second series), active compounds read low 0.999 | locus YEL061C, strain CIN8, active compounds read low 1.01 | locus YER015W, strain faa2, active compounds read low 1.01 | locus YER016W, strain bim1, active compounds read low 0.963 | locus YER110C, active compounds read low 1.02 | locus YER111C, strain swi4, active compounds read low 1.02 | locus YER155C, strain BEM2 (second series), active compounds read low 1.02 | locus YER155C, strain BEM2, active compounds read low 1.01 | locus YER167W, strain BCK2, active compounds read low 1.02 | locus YFR010W, strain ubp6, active compounds read low 1.01 | locus YGL078C, strain dbp3, active compounds read low 1.03 | locus YGL086W, strain mad1, active compounds read low 1.02 | locus YGL167C, strain pmr1, active compounds read low 1.02 | locus YGL173C, strain kem1, active compounds read low 1.03 | locus YGL227W, strain vid30, active compounds read low 1.01 | locus YGL240W, strain doc1, active compounds read low 1.03 | locus YGL248W, strain PDE1, active compounds read low 1.03 | locus YGL253W, strain hxk2, active compounds read low 1 | locus YGR078C, strain PAC10, active compounds read low 1.03 | locus YGR135W, strain pre9, active compounds read low 1.03 | locus YGR229C, strain SMI1, active compounds read low 1.02 | locus YGR252W, strain gcn5, active compounds read low 1.07 | locus YHR013C, strain ard1, active compounds read low 0.986 | locus YHR027C, strain rpn1, active compounds read low 1.01 | locus YHR030C, strain SLT2, active compounds read low 1.01 and 1.04 | locus YHR079C, strain IRE1 (second series), active compounds read low 1.04 | locus YHR079C, strain IRE1, active compounds read low 1.04 | locus YHR094C, strain hxt1, active compounds read low 1.02 | locus YHR129C, strain ARP1, active compounds read low 1.01 | locus YHR142W, strain chs7, active compounds read low 0.996 | locus YHR200W, strain rpn10, active compounds read low 1.03 | locus YIL066C, strain RNR3, active compounds read low 1.02 | locus YIL073C, strain SPO22, active compounds read low 1.04 | locus YIL125W, strain kgd1, active compounds read low 1.03 | locus YIR030C, strain dcg1, active compounds read low 1.04 | locus YJL092W, strain hpr5, active compounds read low 1.01 | locus YJL095W, strain BCK1 (second series), active compounds read low 1 | locus YJL095W, strain BCK1, active compounds read low 1.04 and 1.02 | locus YJL115W, strain asf1, active compounds read low 1.02 | locus YJL129C, strain trk1, active compounds read low 1.01 | locus YJL134W, strain LCB3, active compounds read low 1.02 | locus YJL154C, strain vps35, active compounds read low 0.995 | locus YJL164C, strain tpk1, active compounds read low 0.984 | locus YJL166W, strain qcr8, active compounds read low 1.02 | locus YJL168C, strain set2, active compounds read low 1.02 | locus YJL187C, strain SWE1 (second series), active compounds read low 1.03 | locus YJR043C, strain POL32, active compounds read low 1 | locus YJR066W, strain TOR1, active compounds read low 0.988 | locus YJR075W, strain HOC1, active compounds read low 1.02 | locus YKL009W, strain mrt4, active compounds read low 1.01 | locus YKL068W, active compounds read low 1.03 | locus YKL085W, strain MDH1 (second series), active compounds read low 1.06 | locus YKL085W, strain MDH1, active compounds read low 1.06 | locus YKL160W, strain elf1, active compounds read low 1.02 | locus YKL190W, strain CNB1, active compounds read low 1.01 | locus YKR001C, strain vps1, active compounds read low 1.03 | locus YKR026C, strain gcn3, active compounds read low 1.06 | locus YKR091W, strain srl3, active compounds read low 0.985 | locus YLL001W, strain dnm1, active compounds read low 1.01 | locus YLL026W, active compounds read low 0.991 | locus YLL041C, strain sdh2, active compounds read low 1.01 | locus YLR027C, strain aat2, active compounds read low 1.01 | locus YLR039C, strain RIC1, active compounds read low 1.05 | locus YLR058C, strain SHM2, active compounds read low 1.03 | locus YLR102C, strain apc9, active compounds read low 1.03 | locus YLR113W, strain HOG1, active compounds read low 1.04 | locus YLR221C, strain rsa3, active compounds read low 0.997 | locus YLR258W, strain gsy2, active compounds read low 1.01 | locus YLR262C, strain YPT6 (second series), active compounds read low 1.04 | locus YLR262C, strain YPT6, active compounds read low 1.04 | locus YLR268W, strain sec22, active compounds read low 1.04 | locus YLR320W, strain mms22, active compounds read low 1.01 | locus YLR330W, strain CHS5, active compounds read low 1.02 | locus YLR342W, strain FKS1 (second series), active compounds read low 1.03 | locus YLR342W, strain FKS1, active compounds read low 1.01 | locus YLR357W, strain rsc2, active compounds read low 1.02 | locus YLR370C, strain arc18, active compounds read low 1.01 | locus YLR371W, strain rom2, active compounds read low 1.03 | locus YLR384C, strain iki3, active compounds read low 1.02 | locus YLR418C, strain cdc73, active compounds read low 1.06 | locus YML016C, strain PPZ1, active compounds read low 1.03 | locus YML032C, strain rad52, active compounds read low 1.02 | locus YML120C, strain ndi1, active compounds read low 1.02 | locus YML124C, strain tub3, active compounds read low 1.03 | locus YMR058W, strain fet3, active compounds read low 1.01 | locus YMR078C, strain ctf18, active compounds read low 1.04 | locus YMR125W, strain sto1, active compounds read low 1.01 | locus YMR129W, active compounds read low 1.02 | locus YMR205C, strain PFK2, active compounds read low 1 | locus YMR223W, strain ubp8, active compounds read low 1.04 | locus YMR231W, strain pep5, active compounds read low 1.01 | locus YMR307W, strain GAS1, active compounds read low 0.99 | locus YNL067W, strain RPL9B, active compounds read low 1.03 | locus YNL071W, strain lat1, active compounds read low 1 | locus YNL128W, strain TEP1, active compounds read low 1.03 | locus YNL153C, strain GIM3, active compounds read low 1.02 | locus YNL183C, strain NPR1, active compounds read low 0.99 | locus YNL209W, strain ssb2, active compounds read low 1 | locus YNL233W, strain BNI4, active compounds read low 1.02 | locus YNL248C, strain rpa49, active compounds read low 0.947 | locus YNL250W, strain rad50, active compounds read low 1 | locus YNL271C, strain bni1, active compounds read low 1.04 | locus YNL298W, strain CLA4, active compounds read low 1.03 | locus YNL307C, strain MCK1, active compounds read low 1.03 | locus YNL322C, strain KRE1 (second series), active compounds read low 1.02 | locus YNR049C, strain mso1, active compounds read low 1.03 | locus YNR052C, strain pop2, active compounds read low 1.02 | locus YOL012C, strain htz1 0.756 | locus YOL147C, strain pex11, active compounds read low 1.04 | locus YOR001W, strain rrp6, active compounds read low 1.02 | locus YOR061W, strain CKA2, active compounds read low 1.03 | locus YOR069W, strain VPS5, active compounds read low 1.01 | locus YOR070C, strain gyp1, active compounds read low 0.995 | locus YOR080W, strain dia2, active compounds read low 1.02 | locus YOR083W, strain WHI5, active compounds read low 1.02 | locus YOR106W, strain vam3, active compounds read low 1.03 | locus YOR136W, strain idh2, active compounds read low 1.02 | locus YOR144C, strain elg1, active compounds read low 1.03 | locus YOR184W, strain ser1, active compounds read low 1.04 | locus YOR231W, strain MKK1, active compounds read low 1.03 | locus YOR265W, strain rbl2, active compounds read low 1.01 | locus YOR270C, strain vph1, active compounds read low 1.01 | locus YOR290C, strain snf2, active compounds read low 1.01 | locus YOR316C, strain cot1, active compounds read low 1.04 | locus YPL051W, strain arl3, active compounds read low 1.02 | locus YPL055C, strain LGE1, active compounds read low 1.04 | locus YPL078C, strain atp4, active compounds read low 1.02 | locus YPL106C, strain sse1, active compounds read low 0.989 | locus YPL240C, strain hsp82, active compounds read low 1 | locus YPL241C, strain CIN2, active compounds read low 1.01 | locus YPL256C, strain CLN2, active compounds read low 1.12 | locus YPR119W, strain clb2, active compounds read low 1.03 | locus YPR141C, strain kar3, active compounds read low 1.05 | locus YPR163C, strain tif3, active compounds read low 1.04 | locus YPR167C, strain met16, active compounds read low 1.04 | strain wtn01, active compounds read low 1.01
